Test results taken from the supplement of paper PMC8728848.
Many of the other results were omitted from the sample, so the strongest signals are more common in it than they were.

Experiments:
Experiment in all cases: glycan array binding signal (z-score within array); higher = stronger binding
Conditions in all cases: glycan notation: IUPAC condensed, linker removed
GalNAc(b1-3)GlcNAc = molecular target: GalNAc(b1-3)GlcNAc
Outline: (§1)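 The binding signal is a Z-score computed within each array. Data were drawn from 3228 arrays in the Consortium for Functional Glycomics database, restricted to those with a known protein sequence. Scores were averaged over arrays of the same protein sequence at different concentrations or buffers, and over linkers, and negative values can be taken as non-binding.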

Glc(a1-4)Glc = molecular target: Glc(a1-4)Glc
Outline: as §1

GlcA(b1-3)Gal = molecular target: GlcA(b1-3)Gal
Outline: as §1

[1] = molecular target: GlcNAc(b1-2)Man(a1-3)[GlcNAc(b1-4)][GlcNAc(b1-2)Man(a1-6)]Man(b1-4)GlcNAc(b1-4)[Fuc(a1-6)]GlcNAc
Outline: as §1

[2] = molecular target: GlcNAc(b1-2)[GlcNAc(b1-4)]Man(a1-3)[GlcNAc(b1-4)][GlcNAc(b1-2)[GlcNAc(b1-6)]Man(a1-6)]Man(b1-4)GlcNAc(b1-4)GlcNAc
Outline: as §1

[3] = molecular target: GlcNAc(b1-3)Gal(b1-4)GlcNAc(b1-3)Gal(b1-4)GlcNAc(b1-3)Gal(b1-4)GlcNAc(b1-2)[GlcNAc(b1-3)Gal(b1-4)GlcNAc(b1-3)Gal(b1-4)GlcNAc(b1-3)Gal(b1-4)GlcNAc(b1-6)]Man(a1-6)[GlcNAc(b1-3)Gal(b1-4)GlcNAc(b1-3)Gal(b1-4)GlcNAc(b1-3)Gal(b1-4)GlcNAc(b1-2)Man(a1-3)]Man(b1-4)GlcNAc(b1-4)[Fuc(a1-6)]GlcNAc
Outline: as §1

[4] = molecular target: GlcNAc(b1-3)Gal(b1-4)GlcNAc(b1-3)[GlcNAc(b1-3)Gal(b1-4)GlcNAc(b1-3)]GalNAc
Outline: as §1

[5] = molecular target: GlcNAc(b1-3)Gal(b1-4)GlcNAc(b1-6)[Gal(b1-3)]GalNAc
Outline: as §1

GlcNAc(b1-3)Man = molecular target: GlcNAc(b1-3)Man
Outline: as §1

[6] = molecular target: GlcNAc(b1-4)GlcNAc(b1-4)GlcNAc
Outline: as §1

Kdn(a2-6)Gal(b1-4)GlcNAc = molecular target: Kdn(a2-6)Gal(b1-4)GlcNAc
Outline: as §1

[7] = molecular target: Neu5Ac(a2-3)Gal(b1-3)GlcNAc(b1-3)Gal(b1-3)GlcNAc
Outline: as §1

[8] = molecular target: Neu5Ac(a2-3)Gal(b1-3)GlcNAc(b1-3)Gal(b1-4)GlcNAc
Outline: as §1

[9] = molecular target: Neu5Ac(a2-3)Gal(b1-3)[Fuc(a1-4)]GlcNAc(b1-3)Gal(b1-4)[Fuc(a1-3)]GlcNAc
Outline: as §1

[10] = molecular target: Neu5Ac(a2-3)Gal(b1-4)GlcNAc(b1-2)[Neu5Ac(a2-3)Gal(b1-4)GlcNAc(b1-6)]Man(a1-6)[Neu5Ac(a2-3)Gal(b1-4)GlcNAc(b1-2)Man(a1-3)]Man(b1-4)GlcNAc(b1-4)GlcNAc
Outline: as §1

[11] = molecular target: Neu5Ac(a2-3)Gal(b1-4)GlcNAc(b1-2)[Neu5Ac(a2-3)Gal(b1-4)GlcNAc(b1-6)]Man(a1-6)[Neu5Ac(a2-3)Gal(b1-4)GlcNAc(b1-2)Man(a1-3)][GlcNAc(b1-4)]Man(b1-4)GlcNAc(b1-4)GlcNAc
Outline: as §1

[12] = molecular target: Neu5Ac(a2-3)Gal(b1-4)GlcNAc(b1-3)Gal(b1-4)GlcNAc(b1-3)Gal(b1-4)GlcNAc
Outline: as §1

[13] = molecular target: Neu5Ac(a2-3)Gal(b1-4)GlcNAc(b1-6)GalNAc
Outline: as §1

[14] = molecular target: Neu5Ac(a2-3)Gal(b1-4)GlcNAc(b1-6)[Gal(b1-3)]GalNAc
Outline: as §1

[15] = molecular target: Neu5Ac(a2-6)Gal(b1-4)GlcNAc(b1-2)Man(a1-3)[Neu5Ac(a2-6)Gal(b1-4)GlcNAc(b1-2)Man(a1-6)]Man(b1-4)GlcNAc(b1-4)GlcNAc
Outline: as §1

[16] = molecular target: Neu5Ac(a2-6)Gal(b1-4)GlcNAc(b1-2)Man(a1-6)[Gal(b1-4)GlcNAc(b1-2)Man(a1-3)]Man(b1-4)GlcNAc(b1-4)GlcNAc
Outline: as §1

[17] = molecular target: Neu5Ac(a2-6)Gal(b1-4)GlcNAc(b1-3)Gal(b1-4)GlcNAc(b1-3)Gal(b1-4)GlcNAc(b1-2)Man(a1-3)[Neu5Ac(a2-6)Gal(b1-4)GlcNAc(b1-3)Gal(b1-4)GlcNAc(b1-3)Gal(b1-4)GlcNAc(b1-2)Man(a1-6)]GalNAc
Outline: as §1

[18] = molecular target: Neu5Ac(a2-6)Gal(b1-4)GlcNAc(b1-6)[Gal(b1-3)GlcNAc(b1-3)]Gal(b1-4)Glc
Outline: as §1

[19] = molecular target: Neu5Ac(a2-6)GalNAc(b1-4)GlcNAc6S
Outline: as §1

[20] = molecular target: Neu5Ac(a2-8)Neu5Ac(a2-3)Gal(b1-3)GalNAc(b1-4)[Neu5Ac(a2-3)]Gal(b1-4)Glc
Outline: as §1

[21] = molecular target: Neu5Ac(a2-8)Neu5Ac(a2-8)Neu5Ac(a2-3)[GalNAc(b1-4)]Gal(b1-4)Glc
Outline: as §1

[22] = molecular target: Neu5Ac9Ac(a2-6)Gal(b1-4)GlcNAc
Outline: as §1

[23] = molecular target: Neu5Gc(a2-6)Gal(b1-4)GlcNAc
Outline: as §1

[24] = molecular target: Neu5Gc(a2-8)Neu5Gc(a2-3)Gal(b1-4)GlcNAc(b1-3)Gal(b1-4)GlcNAc
Outline: as §1

B1: Gal 4 (Mus musculus), P56470 (protein)
chain: MAYVPAPGYQPTYNPTLPYYQPIPGGLNVGMSVYIQGVASEHMKRFFVNFVVGQDPGSDVAFHFNPRFDGWDKVVFNTLQGGKWGSEERKRSMPFKKGAAFELVFIVLAEHYKVVVNGNPFYEYGHRLPLQMVTHLQVDGDLQLQSINFIGGQPLRPQGPPMMPPYPGPGHCHQQLNSLPTMEGPPTFNPPVPYFGRLQGGLTARRTIIIKGYVPPTGKSFAINFKVGSSGDIALHINPRMGNGTVVRNSLLNGSWGSEEKKITHNPFGPGQFFDLSIRCGLDRFKVYANGQHLFDFAHRLSAFQRVDTLEIQGDVTLSYVQI
GalNAc(b1-3)GlcNAc
  glycan array binding signal (z-score): -0.272
Glc(a1-4)Glc
  glycan array binding signal (z-score): -0.244
GlcA(b1-3)Gal
  glycan array binding signal (z-score): -0.24
[1]
  glycan array binding signal (z-score): -0.278
[2]
  glycan array binding signal (z-score): -0.23
[3]
  glycan array binding signal (z-score): -0.244
[4]
  glycan array binding signal (z-score): -0.255
[5]
  glycan array binding signal (z-score): -0.174
GlcNAc(b1-3)Man
  glycan array binding signal (z-score): -0.218
[6]
  glycan array binding signal (z-score): -0.23
Kdn(a2-6)Gal(b1-4)GlcNAc
  glycan array binding signal (z-score): -0.242
[7]
  glycan array binding signal (z-score): 0.107
[8]
  glycan array binding signal (z-score): -0.205
[9]
  glycan array binding signal (z-score): -0.234
[10]
  glycan array binding signal (z-score): -0.196
[11]
  glycan array binding signal (z-score): -0.338
[12]
  glycan array binding signal (z-score): -0.231
[13]
  glycan array binding signal (z-score): -0.314
[14]
  glycan array binding signal (z-score): -0.228
[15]
  glycan array binding signal (z-score): -0.226
[16]
  glycan array binding signal (z-score): -0.196
[17]
  glycan array binding signal (z-score): -0.294
[18]
  glycan array binding signal (z-score): -0.295
[19]
  glycan array binding signal (z-score): -0.293
[20]
  glycan array binding signal (z-score): -0.247
[21]
  glycan array binding signal (z-score): -0.227
[22]
  glycan array binding signal (z-score): -0.232
[23]
  glycan array binding signal (z-score): -0.231
[24]
  glycan array binding signal (z-score): -0.309
